The list is not random: actives were taken first. Their share in the collection is about 6.8%.
C diff growth = C. difficile growth inhibition. growth activity, negative = inhibition, % at 16 µg/mL (by protocol). Clostridium difficile clinical isolate growth, OD600, 24 h; hits give low values. AID 1259249. 86,000 tested, 0.25% active;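 active = mean growth activity at or below -80% and every replicate also at or below -80%; inconclusive = mean at or below -80% but some replicate above -80%; inactive = mean growth activity above -80%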;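 also: 0% = DMSO wells and -100% = levofloxacin 16 µg/mL wells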
Pf Dd2 growth = blocks growth of Plasmodium falciparum Dd2 parasites; P. falciparum Dd2 growth, SYBR Green, 72 h; hits give low values; activity change, % at 10 µM; 94,000 tested, 2.3% active; in the data active = activity change below about -80%; inconclusive = no clear call, values can overlap the other calls
T cruzi growth-1 = T. cruzi proliferation inhibition; T. cruzi beta-gal in NIH3T3, GalScreen luminescence, 90 h; inhibition, % at 8.34 µM; 77,000 tested, 5.9% active;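 active = mean inhibition above about 93%, with at least 55% of replicates each passing it, limit read from the data, passing the limit was not always enough; inconclusive = only one of those two conditions holds; inactive = neither condition holds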
T cruzi growth-2 = Trypanosoma cruzi proliferation inhibition. shares compounds with T cruzi growth-1. T. cruzi beta-gal in NIH3T3, GalScreen luminescence, 90 h. inhibition, % at 8.35 µM. 5,600 tested, 72% active. AID 651739;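 active = mean replicate inhibition above about 95% and at least 55% of replicates individually reaching it, limit read from the data; inconclusive = only one of the two criteria is met; inactive = neither criterion is met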
T cruzi growth-3 = blocks T. cruzi growth in NIH3T3 host cells | AID 651740 | 5,600 tested, 21% active | T. cruzi beta-gal in NIH3T3, GalScreen luminescence, 90 h | inhibition, % at 2.09 µM | shares compounds with T cruzi growth-1;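 active = mean inhibition above about 95%, with at least 55% of replicates also reaching it, limit read from the data; inconclusive = meets just one of the two conditions; inactive = meets neither condition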;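 also: plate controls were neutral control median for no effect and positive control median for full effect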
3T3 cytotox = cytotoxicity in mouse NIH/3T3 fibroblasts; shares compounds with T cruzi growth-1; NIH/3T3 viability, CellTiter-Glo ATP luminescence, 90 h; cytotoxicity (signal decrease), % at 8.35 µM; 5,600 tested, 14% active; AID 651742;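 active = mean signal decrease across replicates above about 35% based on untreated-well scatter, with enough replicates individually passing, limit read from the data; inconclusive = no rule stated though some were filed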;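 also: 0% = median of neutral control wells and 100% = median of positive control wells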
3T3 cytotox 2 = cytotoxicity in mouse NIH/3T3 fibroblasts; shares compounds with T cruzi growth-1; AID 651744; inhibition, % at 24.9 µM; 5,600 tested, 56% active; NIH/3T3 viability, CellTiter-Glo ATP luminescence, 90 h;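 active = mean loss of cell viability signal at or above a set limit, and enough replicates individually reaching it; inconclusive = meets only the mean limit or only the replicate share; inactive = meets neither condition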;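 also: 0% = median of neutral control wells and 100% = median of positive control wells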
An asterisk follows results filed as active; ? = inconclusive; · = no result shown.

SMILES	C diff growth	Pf Dd2 growth	T cruzi growth-1	T cruzi growth-2	T cruzi growth-3	3T3 cytotox	3T3 cytotox 2
Cc1cccc(S(=O)(=O)N2CCCCN3[C@H](C2)[C@H](c2ccc(C#CC(C)C)cc2)[C@@H]3CO)c1	-4.1	-48.1	91.9	·	·	·	·
CC(=O)Nc1ccc2c(c1)C(=O)N(C)[C@H]1CC[C@H](CC(=O)NCC3CCCCC3)O[C@@H]1CO2	2.3	4.5	76.7	·	·	·	·
C[C@H]1CN([C@@H](C)CO)C(=O)c2cc(-c3cccc(F)c3)cnc2O[C@@H]1CN(C)C	-1.9	36.8	16.6	·	·	·	·
COc1ccc(S(=O)(=O)N(C)C[C@H]2Oc3ccc(NC(=O)Cn4cnnn4)cc3C(=O)N([C@@H](C)CO)C[C@@H]2C)cc1	-4.9	-24.6	99.7*	-12.7	-13.6	-5.9	13.6
COc1ccc2c3c(n(C)c2c1)[C@@H](CO)N(Cc1ccccc1)CC31CCN(C(=O)C2CC2)CC1	1.5	-72.0	·	·	·	·	·
COc1ccc(NC(=O)Nc2ccc3c(c2)C(=O)N([C@@H](C)CO)C[C@H](C)[C@H](CN(C)S(=O)(=O)c2ccc(C)cc2)OCCCC[C@H](C)O3)cc1	·	-74.2	103.6*	111.3*	68.0	-8.7	-7.3
O=C(C[C@@H]1CC[C@H]2[C@@H](COC[C@@H](O)CN2C(=O)C2CC2)O1)NCc1ccncc1	-2.3	7.3	-6.8	·	·	·	·
C[C@@H]1CN([C@H](C)CO)C(=O)c2c(c3ccccc3n2C)-c2ccccc2CO[C@@H]1CN(C)S(C)(=O)=O	·	16.8	13.0	·	·	·	·
C[C@@H]1CN([C@@H](C)CO)S(=O)(=O)c2ccc(-c3ccc(F)cc3)cc2O[C@@H]1CN(C)C(=O)C1CCC1	·	-6.6	62.3	·	·	·	·
COCC(=O)N1CC2(C1)CN(Cc1cccc(OC)c1)[C@H](CO)c1c2c2ccc(OC)cc2n1C	-4.3	-3.7	·	·	·	·	·
O=C(C[C@H]1C=C[C@@H](NC(=O)C2CCOCC2)[C@H](CO)O1)NCC1CC1	·	15.5	28.8	·	·	·	·
COc1cccc(C(=O)Nc2ccc3c(c2)OC[C@@H](C)N(CCc2ccccc2)C[C@H](C)[C@H](OC)CN(C)C3=O)c1	·	-40.6	88.4	·	·	·	·
COc1cccc(S(=O)(=O)N2CCCCN3[C@H](CO)[C@H](c4ccc(C#CC5CC5)cc4)[C@@H]3C2)c1	12.0	28.6	104.6	·	·	·	·
C/C=C/c1ccc2c(c1)O[C@H](CN(C)Cc1ccccc1)[C@@H](C)CN([C@H](C)CO)S2(=O)=O	6.6	-26.0	86.0	·	·	·	·
C[C@@H]1CN([C@H](C)CO)C(=O)c2cc(NC(=O)CCC(F)(F)F)ccc2O[C@@H](C)CCCCO[C@H]1CN(C)Cc1ccccc1	-1.6	·	-0.1	·	·	·	·
C[C@@H]1CN([C@H](C)CO)C(=O)c2cc(NC(=O)C3CCCCC3)ccc2O[C@@H](C)CCCCO[C@H]1CN(C)S(=O)(=O)c1ccc(F)cc1	3.0	-79.6	25.6	·	·	·	·
CN1CCN(C(=O)C[C@@H]2CC[C@H](NC(=O)Cc3ccccn3)[C@H](CO)O2)CC1	·	13.8	12.1	·	·	·	·
C[C@H]1CN([C@@H](C)CO)C(=O)c2cc(NS(=O)(=O)c3ccc(F)cc3)ccc2O[C@H]1CN(C)C(=O)Nc1cccc2ccccc12	-2.6	-10.8	46.1	·	·	·	·
C[C@@H]1CN([C@H](C)CO)C(=O)c2cc(NC(=O)NC3CCCCC3)ccc2O[C@@H](C)CCCCO[C@H]1CN(C)S(=O)(=O)c1ccc(Cl)cc1	-1.2	·	87.2	·	·	·	·
COc1ccccc1-c1ccc2c(c1)O[C@H](CN(C)Cc1ccc3c(c1)OCO3)[C@H](C)CN([C@@H](C)CO)S2(=O)=O	-1.7	-43.5	·	·	·	·	·
COc1cccc(-c2ccc3c(c2)O[C@@H](CN(C)Cc2cncnc2)[C@H](C)CN([C@H](C)CO)S3(=O)=O)c1	-3.0	-19.0	?	?	64.1	39.0*	71.6*
COc1ccc(CN2[C@H](CO)[C@H]3c4ccccc4N(C(=O)Nc4ccc(F)cc4)C[C@H]32)cc1	3.8	-15.2	18.0	·	·	·	·
COc1cccc(S(=O)(=O)N2CCCCN3[C@H](CO)[C@H](c4ccc(C#CC(C)C)cc4)[C@H]3C2)c1	54.4	-68.6	97.2*	106.2*	107.5*	32.8	103.4*
C[C@@H]1CCCCO[C@H](CN(C)Cc2ccc3c(c2)OCO3)[C@@H](C)CN([C@H](C)CO)C(=O)c2cc(NC(=O)Nc3ccc4c(c3)OCO4)ccc2O1	·	10.1	?	110.0*	-15.8	-14.3	2.7
C[C@H](CO)N1C[C@H](C)[C@@H](CN(C)C(=O)c2ccc(F)cc2)Oc2cc(C3=CCCCC3)ccc2S1(=O)=O	3.3	-72.5	?	110.2*	52.3	31.1	47.6*
SMILES	C diff growth	Pf Dd2 growth	T cruzi growth-1	T cruzi growth-2	T cruzi growth-3	3T3 cytotox	3T3 cytotox 2
COc1cccc(-c2ccc3c(c2)O[C@H](CN(C)Cc2ccncc2)[C@@H](C)CN([C@@H](C)CO)S3(=O)=O)c1	1.2	16.0	·	·	·	·	·
C[C@@H]1CCCCO[C@H](CN(C)Cc2ccccc2)[C@H](C)CN([C@H](C)CO)C(=O)c2cc(NC(=O)Nc3ccc4c(c3)OCO4)ccc2O1	6.8	-77.8	97.8*	105.8*	91.2	12.0	52.3*
C[C@H]1CN([C@@H](C)CO)C(=O)c2cccc(NC(=O)c3ccc(-c4nccs4)cc3)c2O[C@@H]1CN(C)S(C)(=O)=O	-3.1	17.9	-8.4	·	·	·	·
CCNC(=O)C[C@H]1CC[C@@H]2[C@@H](COc3ccc(NC(=O)Nc4cccc(OC)c4)cc3C(=O)N2C)O1	-2.7	-21.0	31.3	·	·	·	·
COCC(=O)N1CCCCN2[C@H](CO)[C@@H](c3ccc(-c4ccc(OC)cc4)cc3)[C@H]2C1	0.1	26.6	97.0*	32.2	17.5	5.2	10.2
CN1c2ccc(Br)cc2[C@H]2[C@H](CCN2C(=O)C2CC2)[C@H]1CO	-0.4	2.1	104.4*	81.4	28.8	17.6	-0.5
C[C@@H]1CN([C@@H](C)CO)S(=O)(=O)c2ccc(C#CC3CC3)cc2O[C@@H]1CN(C)C(=O)Cc1ccncc1	-3.2	-52.5	87.6	·	·	·	·
COc1ccc(-c2ccc3c(c2)[C@@H]2[C@@H](CCN2C(=O)C2CC2)[C@@H](CO)N3C)cc1	9.7	-4.3	101.5*	107.3*	108.6*	-5.7	50.0*
C[C@H](CO)N1C[C@H](C)[C@H](CN(C)C(=O)c2cccnc2)Oc2cc(C#CC3CC3)ccc2S1(=O)=O	1.1	-12.9	5.4	·	·	·	·
COc1cccc(S(=O)(=O)N2CCCCN3[C@H](C2)[C@@H](c2ccc(C#CC(C)C)cc2)[C@@H]3CO)c1	13.1	-15.7	81.5	·	·	·	·
CCC(=O)N1CC2(C1)CN(C(=O)Cc1ccccc1)[C@H](CO)c1c2c2ccc(OC)cc2n1C	-5.7	-33.8	·	·	·	·	·
CCCNC(=O)Nc1ccc2c(c1)OC[C@@H](C)N(CCC(F)(F)F)C[C@H](C)[C@H](OC)CN(C)C2=O	·	-4.9	-0.3	·	·	·	·

From PubChem
